Compound activity (PubChem BioAssay)
Rows were chosen to be rich in hits. Some 1.1% of all compounds tested hit in one or more screens of this group.
HTR5A inv ctr: counter-screen for OPRM1-OPRD1 inverse agonists: human HTR5A inverse agonism | P47898 | HTR5A cell line, luminescence | inhibition, % at 9.3 µM | 340,000 compounds, 0.083% hits; in the data active = inhibition mostly above about 23%, no sharp cut-off; inactive = mostly below about 18%
OPRM1-OPRD1 ag: OPRM1-OPRD1 heterodimerization agonism; cells, luminescence; activation, % at 9.3 µM; 340,000 compounds, 0.3% hits; in the data active = activation above about 18%
Target sequence (P35372 whole entry, looked up): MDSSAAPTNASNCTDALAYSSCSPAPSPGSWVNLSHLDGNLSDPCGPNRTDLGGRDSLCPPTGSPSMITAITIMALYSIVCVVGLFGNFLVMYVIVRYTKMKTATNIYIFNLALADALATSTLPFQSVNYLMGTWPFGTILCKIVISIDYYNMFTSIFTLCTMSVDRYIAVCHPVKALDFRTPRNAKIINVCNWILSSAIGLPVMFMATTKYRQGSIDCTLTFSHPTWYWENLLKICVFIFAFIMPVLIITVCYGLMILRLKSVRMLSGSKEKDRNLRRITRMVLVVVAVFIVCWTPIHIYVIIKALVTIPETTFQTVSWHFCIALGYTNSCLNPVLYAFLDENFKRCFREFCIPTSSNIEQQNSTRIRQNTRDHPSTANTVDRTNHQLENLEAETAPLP
Target sequence (P41143 whole entry, looked up): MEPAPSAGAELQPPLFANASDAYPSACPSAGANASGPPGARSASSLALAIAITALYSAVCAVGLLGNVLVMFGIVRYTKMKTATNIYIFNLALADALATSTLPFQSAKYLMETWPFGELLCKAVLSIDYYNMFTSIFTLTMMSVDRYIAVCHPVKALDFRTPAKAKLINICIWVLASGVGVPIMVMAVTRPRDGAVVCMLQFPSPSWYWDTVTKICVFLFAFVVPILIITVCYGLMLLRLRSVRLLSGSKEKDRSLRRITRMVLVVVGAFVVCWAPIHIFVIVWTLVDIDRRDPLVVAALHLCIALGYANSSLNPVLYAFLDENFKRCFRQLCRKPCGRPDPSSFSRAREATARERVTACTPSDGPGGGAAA
HTR5A ag: counter-screen for OPRM1-OPRD1 agonists: human HTR5A agonism; P47898; HTR5A agonist assay, luminescence, cell-based; activation, % at 9.3 µM; 340,000 compounds, 0.61% hits; AID 504692; in the data active = activation mostly above about 9.5%, no sharp cut-off; inactive = mostly below about 7.6%
OPRM1-OPRD1 inv: inverse agonist of human OPRM1-OPRD1 heterodimerization; cell-based MOR-DOR heterodimer luminescence, inverse agonism; P35372+P41143; 340,000 compounds, 0.21% hits; inhibition, % at 9.3 µM; in the data active = inhibition above about 22%, passing the limit was not always enough
OPRM1-D1 inv cf: confirmation of human OPRM1-OPRD1 heterodimerization inverse agonists. shares compounds with OPRM1-OPRD1 inv. cells expressing OPRM1/OPRD1 heterodimer, luminescence. inhibition, % at 9.3 µM. 580 compounds, 20% hits; in the data active = inhibition above about 32%
HTR5A inv ctr2: HTR5A inverse agonism, opioid heterodimer counter-screen; shares compounds with OPRM1-OPRD1 inv; HTR5A-expressing cells, luminescence; inhibition, % at 9.3 µM; 580 tested, under 10 active; call rule not given here
Numbers stand for hits; - = inactive; . = no result given.

SMILES | HTR5A inv ctr | OPRM1-OPRD1 ag | HTR5A ag | OPRM1-OPRD1 inv | OPRM1-D1 inv cf | HTR5A inv ctr2
CC(=O)Nc1ccc(NC(=O)CCC(=O)OCC(=O)c2cccc([N+](=O)[O-])c2)cc1 | - | - | - | 71 | - | -
Cc1ccc2c(c1)C(=O)C(=O)N2CC(=O)Nc1ccc(N2CCOCC2)cc1 | - | - | - | 32 | 37 | -
Cn1c(NNC(=O)c2cccc3ccccc23)cc(=O)n(C)c1=O | - | - | - | 23 | - | -
CCN(CC)S(=O)(=O)c1ccc(Cl)c(NC(=O)COc2ccc(OC)cc2)c1 | - | - | - | - | . | .
Cc1cc(O)c(/C=N/Nc2ccc(Cl)cc2)c(=O)o1 | - | - | - | 46 | - | -
Cc1noc(C)c1COc1ccccc1C(=O)N(C)Cc1ccco1 | - | - | - | - | . | .
O=C1Nc2ccc(F)cc2C12Nc1ccccc1-c1nnc(SCc3ccccc3Cl)nc1O2 (configuration not stated) | - | - | - | 78 | 56 | -
N#CC(C#N)=C1C=CC=CN1/C(=C\c1ccco1)C(=O)c1ccc(Cl)cc1 | - | - | - | 34 | - | -
CS(=O)(=O)Nc1cccc(C(=O)CC2(O)C(=O)Nc3ccc(Br)cc32)c1 (configuration not stated) | - | - | - | 35 | - | -
COc1ccc(OC)c(C=Nc2ccccc2-c2nc3ccccc3[nH]2)c1 | - | - | - | - | . | .
CCOC(=O)c1ccc(-n2c(N)c(C(=O)NCC3CCCO3)sc2=S)cc1 (configuration not stated) | - | - | - | 34.0 | - | -
O=C(O)CC1=C(Nc2ccccc2)C(=O)N(c2ccccc2)C1c1ccc(Br)cc1 (configuration not stated) | - | - | - | - | . | .
CN1CCN(C(=O)c2cc(Br)cn2C)CC1 | - | - | - | - | . | .
CC(C)n1nnnc1SCC(=O)Nc1ccccc1F | - | - | - | - | . | .
CC1CN(c2ccccc2)NC1=O (configuration not stated) | - | - | - | 48 | - | -
O=C(OCC(=O)c1ccc(Cl)cc1Cl)c1ccc2c(c1)C(=O)N(c1cccc3ncccc13)C2=O | - | - | - | 43 | - | -
Cc1ccc(N=C2C(=O)Nc3ccccc32)cc1 | - | - | - | 49 | - | -
COc1ccc(N2CCN(C(=O)c3cc(S(=O)(=O)N4CCCCCC4)ccc3OC)CC2)cc1 | - | - | - | - | . | .
CC1(NC(=O)Cn2cc(C(F)(F)F)ccc2=O)CCS(=O)(=O)C1 (configuration not stated) | - | - | - | - | . | .
O=C1c2cccc3cccc(c23)C(=O)N1c1ccc(O)cc1 | - | - | - | - | . | .
Cc1ccc2nc3c(c(Nc4ccc(O)cc4)c2c1)CCC3 | - | - | - | - | . | .
O=C1NC[C@@H](c2ccccc2)OC(=O)[C@@H](Cc2ccc(F)cc2)CC/C=C/C[C@@H]1CC(=O)N(CCO)Cc1ccccc1 | - | - | - | 33.5 | - | -
CN(C)c1nc(=NCc2cccs2)ss1 | - | - | - | 59 | - | -
Cc1ccc(N2CC(C(=O)OCC(=O)c3ccc(C)c([N+](=O)[O-])c3)CC2=O)cc1 (configuration not stated) | - | - | - | 52 | - | -
Cn1nccc1C(=O)c1ccc(Cl)cc1 | - | - | - | - | . | .
SMILES | HTR5A inv ctr | OPRM1-OPRD1 ag | HTR5A ag | OPRM1-OPRD1 inv | OPRM1-D1 inv cf | HTR5A inv ctr2
Cc1ccc2c(c1)N(CC(=O)NC1CCC(C)CC1)C(=O)c1cccnc1O2 (configuration not stated) | - | - | - | - | . | .
CCCCC(=O)NC(=S)NNC(=O)CCc1ccccc1 | - | - | - | 39 | - | -
CC(=O)NC1C(OCc2ccccc2)OC2COC(c3ccccc3)OC2C1OCC(=O)O (configuration not stated) | - | - | - | - | . | .
COc1ccc(OCC(=O)NNC(=S)NC(=O)c2ccc(Br)o2)cc1 | - | - | - | - | . | .
O=C1c2ccccc2-c2nnc(-c3ccccc3)cc21 | - | - | - | 97 | 99 | -
COc1cccc(CNC(=O)Cc2ccc(-c3ccccc3)cc2)c1 | - | - | - | - | . | .
COc1ccccc1N1CCN(C(=O)c2ccccc2N(C)S(=O)(=O)c2ccc(C)cc2)CC1 | - | - | - | - | . | .
Cc1ccc(N=C2C(=O)Nc3ccccc32)cc1C | - | - | - | 43 | - | -
CCc1ccccc1N1C(=O)C2C3C=CC(CC3)C2C1=O (configuration not stated) | - | - | - | - | . | .
CC(NC(=O)COc1ccccc1)C(=O)OCC(=O)c1cc2ccccc2o1 (configuration not stated) | - | - | - | 71 | - | -
O=C1CCC2(CCCCC2)N1 | - | - | - | - | . | .
O=C(COC(=O)c1cccs1)Nc1ccc(F)c(F)c1 | - | - | - | - | . | .
CC1=C/C(=C(/c2ccc(O)c(C)c2)c2ccccc2S(=O)(=O)O)C=CC1=O | - | - | - | 29 | - | -
O=C(NNc1ccccc1)c1ccc(Cl)c(Cl)c1 | - | - | - | 40 | 54 | -
COc1ccc(C[C@@H]2OC3(C=CC(=O)C=C3)O[C@H]2Cc2ccc(OC)cc2)cc1 | - | - | - | 39 | - | -
CC(C)C1OC2c3cccc4cccc(c34)C2N1c1ccccc1 (configuration not stated) | - | - | - | 65 | - | -
COc1cc2[nH]c(C(=O)Nc3ccc(F)cc3)cc2c(OC)c1OC | - | - | - | - | . | .
O=C(CCC(=O)OCC(=O)c1ccc(Cl)cc1Cl)Nc1cccc2cccnc12 | - | - | - | 55 | - | -
Cc1ccc(NC(=S)N/N=C2\CC(C)(C)Oc3ccc(O)cc32)cc1 | - | - | - | - | . | .
Cc1ccc2oc(/N=C(\N)NC(=O)C(C)(C)C)nc2c1 | - | - | - | 44.6 | - | -
O=C(CN1C(=O)C(=O)c2ccccc21)c1ccccc1 | - | - | - | 52 | - | -
Cc1ccccc1C(=O)NCc1nnc(SCC(=O)N2CCN(c3ccccc3)CC2)n1C | - | - | - | - | . | .
Cc1noc(C)c1CSc1ccccc1C(=O)N(C)CC(=O)Nc1cccc(F)c1 | - | - | - | - | . | .
CCCc1cc(=O)oc2cc(OC(C)C(=O)NCc3ccccn3)c(Cl)cc12 (configuration not stated) | - | - | - | - | . | .
C[C@H]1CCC/C=C/[C@@H]2C[C@H](O)C[C@H]2[C@H](O)[C@H](S(=O)c2ccc(O)cc2)CC(=O)O1 (some centres not stated) | - | - | - | 44 | - | -
SMILES | HTR5A inv ctr | OPRM1-OPRD1 ag | HTR5A ag | OPRM1-OPRD1 inv | OPRM1-D1 inv cf | HTR5A inv ctr2
O=C1N=c2ccccc2=C1c1c(O)n(-c2cccc(F)c2)[nH]c1=O | - | - | - | 36 | - | -
CC(=O)CSc1ccc(S(=O)(=O)N2CCN(C)CC2)cn1 | - | - | - | - | . | .
O=C(Nc1ccc(Cl)cc1)C1CCCN(c2ncnc3c2nc2n3CCCCC2)C1 (configuration not stated) | - | - | - | - | . | .
O=C(Nc1c(C(=O)O)[nH]c2ccccc12)NC1CCCCC1 | - | - | - | 32 | - | -
O=C1C(=O)N(CCN2CCCCC2)c2ccccc21 | - | - | - | 72 | 74 | -
CC(=O)C(Sc1nc(N(C)C)nc(N(C)C)n1)C(=O)Nc1ccccc1 (configuration not stated) | - | - | - | - | . | .
CN(C)CC1CC/C(=C\c2ccc(O)cc2)C1=O (configuration not stated) | - | - | - | 41.3 | - | -
Cn1cnc([N+](=O)[O-])c1S(=O)(=O)Oc1ccc(Cl)cc1 | - | - | - | 40 | - | -
